Assay outcomes from PubChem.
DRD3 agonist: activates the human D3 dopamine receptor. P35462. D3R DiscoveRx beta-arrestin cells, luminescence, 90 min. max activation, %. 410,000 tested, 0.58% active; in the data active = max activation above about 30%
Target sequence (P35462 whole entry, looked up): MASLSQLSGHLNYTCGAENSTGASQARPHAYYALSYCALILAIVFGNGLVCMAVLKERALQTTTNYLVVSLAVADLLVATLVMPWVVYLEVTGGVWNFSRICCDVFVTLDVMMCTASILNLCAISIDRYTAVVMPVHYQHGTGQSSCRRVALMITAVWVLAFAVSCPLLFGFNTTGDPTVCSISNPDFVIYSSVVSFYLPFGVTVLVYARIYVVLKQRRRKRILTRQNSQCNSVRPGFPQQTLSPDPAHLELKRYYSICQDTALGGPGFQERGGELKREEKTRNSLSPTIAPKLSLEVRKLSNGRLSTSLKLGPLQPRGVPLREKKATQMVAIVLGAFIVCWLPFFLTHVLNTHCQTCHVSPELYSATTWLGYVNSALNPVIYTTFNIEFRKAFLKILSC
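Agonist mode: compounds and dopamine controls were applied to plated cells for 90 min at 37 degrees C after an overnight attachment at 1500 cells/well. Luminescent read-out followed 30 - 60 minutes at room temperature with DiscoveRx detection reagent.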
D1 antag: blocks dopamine activation of the human D1 receptor; HEK293 TREx D1 cells, calcium flux, dopamine EC80; active compounds read low; activity change, negative = inhibition, % at 10 µM; 360,000 tested, 3.2% active; AID 504652; in the data active = activity change below about -30%
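After overnight tetracycline induction at 30 C, force-coupled D1 HEK293 cells took up a no-wash calcium dye at room temperature. Compounds were added and monitored 180 s, and the response to EC80 dopamine was then recorded.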
D1 agonist: activates the human D1 dopamine receptor | P21728 | HEK293 T-REx D1 cells, calcium flux, agonist mode | activation, % at 2 µM | 360,000 tested, 1% active | AID 504660; in the data active = activation above about 30%
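Agonism was scored from calcium flux recorded over 180 s (1 read/s) after pintool compound addition, following a 10-cycle baseline. Cells were inducible force-coupled HEK293 TREx D1, plated overnight at 30 C and loaded with no-wash calcium dye.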
D3 antag: antagonists of human D3 dopamine receptor. P35462. D3R cells, DiscoveRx beta-arrestin luminescence, antagonist mode; active compounds read low. max response, negative = inhibition, %. 360,000 tested, 2.5% active. AID 652054; in the data active = max response below about -50%
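Cells plated overnight at 1500 cells/well, then exposed to library compounds with dopamine controls for 90 minutes at 37 degrees C. DiscoveRx reagent added for 30–60 minutes at room temperature; luminescence read, quantitative HTS format.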
D1 PAM: potentiators of human D1 dopamine receptor; 360,000 tested, 0.036% active; HEK293 TREx D1 cells, calcium flux, dopamine EC20 potentiation; potentiation, % at 10 µM; P21728; in the data active = potentiation above about 30%
Hits are given with their value; - = inactive; ? = inconclusive; . = not tested or not shown. A selection: hits, their analogues and other compounds. The true share with any hit is near 6%.

SMILES	DRD3 agonist	D1 antag	D1 agonist	D3 antag	D1 PAM
NS(=O)(=O)c1ccc(CCNCc2ccccc2OCc2ccc(F)cc2)cc1	-	-40	41	?	-
COc1cc(/C=N\NC(=O)c2ccc(C)nc2)ccc1OC(=O)c1ccco1	-	-	-	-	-
COc1ccc2c(Sc3ccc(C)cc3)c(C(=O)NCc3ccc(F)cc3)[nH]c2c1	-	-	-	.	-
C/C(=N\NC(=O)c1cc(-c2ccc(C)s2)nc2ccccc12)c1cccnc1	-	-	-	-	-
CCOC(=O)C1CCN(C(=O)Cn2nc(C)n3c(cc4sccc43)c2=O)CC1	-	-42	-	.	-
CC(C)c1ccc(C(C(=O)NC2CCCCC2)N(C(=O)c2csnn2)C2CC2)cc1 (centres undefined)	-	-	-	-	-
O=C(CCn1cncn1)N1CCCC(N2CCN(c3cccc(C(F)(F)F)c3)CC2)C1 (centres undefined)	-	-44.5	-	-	-
O=C1Nc2ccc(Br)cc2C1(O)c1ccccc1 (centres undefined)	-	-	-	-	-
Cc1ccccc1NS(=O)(=O)c1ccc2[nH]cc(C(=O)NCCc3ccccc3)c(=O)c2c1	-	-	-	.	-
O=C1Nc2ccc([N+](=O)[O-])cc2OC1CCN1CCN(c2ccccc2)CC1 (centres undefined)	-	-	-	-50.8	-
CSc1cccc(NC(=O)CCNC(=O)c2ccco2)c1	-	-	-	-	-
O=C(Nc1ccc(F)cc1)Nc1csc2c1CCCC2	-	-32	-	.	-
OC(CNC1CCCCCC1)COc1cccc2ccccc12 (centres undefined)	-	-	44.9	-75.5	-
C=C1C(=O)C23C(O)C1CCC2C12CCCC(C)(COC(C)=O)C1C(O)C3(O)OC2 (centres undefined)	-	.	.	-95.0	.
COc1cccc2cc(-c3nnc(SCC(=O)Nc4ccc(NC(C)=O)cc4)n3C)oc12	-	-57	-	-	-
O=C(CCN1CCOCC1)Nc1c(-c2ccccc2)c2cc(Br)ccc2[nH]c1=O	-	-	-	-	-
c1ccc(-c2nc(NCc3ccco3)c3ccccc3n2)nc1	-	-	-	-56.4	-
O=C1NC(Cc2ccccc2)c2nc3cc(F)ccc3c(=O)n2-c2cc(Cl)ccc21 (centres undefined)	.	-	-	.	-
CCc1ccc(N=Nc2ccc(O)c3[nH]cnc23)cc1	-	.	40	-	-
Cc1cc(C)cc(OCC(=O)NCc2nc(-c3ccccc3)no2)c1	-	-58.0	-	?	-
O=[N+]([O-])c1ccc2c(c1)C(N1CCOCC1)/C(=C/COc1ccc(F)cc1)O2 (centres undefined)	-	-	-	-	-
COc1ccccc1NC(=O)c1c(C)cc(C)nc1SCC(=O)Nc1cccc(C)c1	-	-	72.3	.	-
Cc1cccc(C)c1OCc1nnc(SCC(=O)Nc2ccc(N3CCOCC3)cc2)o1	-	-	41.1	-	.
O=C(c1ccccc1)N1CCN(C(=O)c2ccc3c(c2)OCO3)CC1	-	-	-	-	-
O=C1CC(C(F)(F)F)=NN1	33	-	-	-	-
SMILES	DRD3 agonist	D1 antag	D1 agonist	D3 antag	D1 PAM
COc1ccc(CCNC(=O)CSc2nc3ccsc3c(=O)n2CC2CCC(C(=O)O)CC2)cc1OC (centres undefined)	-	-	-	-	-
CC1CCCCC1NC(=O)CCn1ccc2cc(S(=O)(=O)N3CCCC3)ccc21 (centres undefined)	-	-	-	-	-
CCOc1ccc(CNC2CCCc3ccccc32)cc1 (centres undefined)	-	-	-	-51	-
Fc1ccccc1OCCCCCN1CCCC1	-	-	-	-	-
Cn1nc(C(=O)NCc2ccccc2)c2c1-c1ccccc1SC2	-	-	-	.	-
COc1ccc(CNC(=O)CNC(=O)c2cccs2)c(OC)c1	-	-	-	-	-
N#Cc1sc2nc(-c3cccs3)cc(-c3ccccc3)c2c1N	-	-	-	-	-
Cc1cc(=O)n(CC(=O)N2CCN(c3ccccc3F)CC2)c2c1c(C)nn2C	-	-30	-	.	-
Oc1ccc(/C=N/N(c2ccccc2)c2ccccc2)c(O)c1O	.	-	-	.	-
COc1cc(OC)cc(C(=O)NC2CC3CCC(C2)N3C)c1 (centres undefined)	-	-54.4	-	-	-
COc1cccc(-n2c(=O)c3c(C)c(C(=O)N(C)C)sc3n(CC(=O)NCC3CCCO3)c2=O)c1 (centres undefined)	-	-30	-	-	-
